Results from PubChem BioAssay (NCI).
This is part of a sample that, as a whole, favours compounds with a hit. Of some 79,000 tested, about 15% had one in any assay. Active and inactive are the calls of the source. Cut-off read from the data, not from the text of the source: active = growth inhibition above about 70%; inactive = the rest.

What was measured:
[1] = NCI Yeast Anticancer Drug Screen. Data for the rad50 strain (AID 155);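 note: 0% = growth of vehicle-only cultures of the same strain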; details: S. cerevisiae rad50 strain growth inhibition; at 50.0 µM; active compounds read high
Method in brief: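 Readout: growth inhibition relative to vehicle-treated cultures. Compound exposure was carried out in a genetically defined yeast strain deficient in DNA damage repair.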

[2] = NCI Yeast Anticancer Drug Screen. Data for the mec2-1 strain (AID 157); details: S. cerevisiae mec2-1 strain, at 50.0 µM, active compounds read high
Method in brief: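 Readout is yeast growth inhibition, normalised to vehicle-treated controls, in the mec2-1 strain exposed to compound.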

[3] = NCI Yeast Anticancer Drug Screen. Data for the sgs1 mgt1 strain (AID 161);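 note: 0% = growth of cultures given vehicle only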; details: S. cerevisiae sgs1 mgt1 strain, at 50.0 µM, active compounds read high
Method in brief: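 Percent growth inhibition was derived by comparing compound-exposed mutant yeast with vehicle-exposed cultures. The strain carries alterations in DNA damage repair.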

[4] = NCI Yeast Anticancer Drug Screen. Data for the cln2 rad14 strain (AID 165);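 note: 0% = growth equal to vehicle treated cultures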; details: S. cerevisiae cln2 rad14 strain, at 50.0 µM, active compounds read high
Method in brief: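 Relative to vehicle controls, growth inhibition of compound-treated cln2 rad14 yeast was recorded.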

[5] = NCI Yeast Anticancer Drug Screen. Data for the bub3 strain (AID 167); details: S. cerevisiae bub3 mutant strain, at 50.0 µM, active compounds read high
Method in brief: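 Readout: yeast growth inhibition, expressed relative to vehicle-only wells. The test organism is a mutant strain from a panel with lesions in DNA repair or checkpoint genes.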

[6] = NCI Yeast Anticancer Drug Screen. Data for the mlh1 rad18 strain (AID 175); details: S. cerevisiae mlh1 rad18 strain growth inhibition; at 50.0 µM; active compounds read high
Method in brief: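 Test agents were incubated with a yeast strain of defined genotype (DNA damage repair defect). Inhibition of growth was derived by comparison with vehicle-exposed cultures.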

Measured: growth inhibition

C[N+](C)([O-])CCCNc1ccnc2cccc([N+](=O)[O-])c12
inactive: [1] 24.1% | [2] 6.6% | [3] 28.9% | [4] 8.4% | [5] 9.95% | [6] -21.4%

O=C(NNc1ccccc1)NNc1ccccc1 (tested in a mixture with another compound)
inactive: [1] 11.1% | [2] -0.45% | [3] -0.9% | [4] 23.8% | [5] -12.2% | [6] 1.65%

COC(=O)c1ccccc1NC(=O)Nc1cc(Cl)ccc1OC
active: [1] 85.5% | [2] 91.2% | [3] 90.4% | [4] 80.8% | [5] 88.2% | [6] 88.9%

CCC(SC)C(=O)N(C)c1ccccc1 (stereo not drawn)
inactive: [1] -8.5% | [2] -15.3% | [3] 1.25% | [4] -10.3% | [5] -13.1% | [6] -3%

CC(C)(C)OC(=O)NC(CCC(=O)OCc1ccccc1)C(=O)NCCCO (stereo not drawn)
inactive: [1] -11.8% | [2] -35.3% | [3] 8.4% | [4] -9.35% | [5] -15.7% | [6] 9.8%

CC(=O)Oc1ccc(/C=N\N(C)CN(C)/N=C/c2ccc(OC(C)=O)cc2)cc1
inactive: [1] 14% | [2] -9.65% | [3] 31.6% | [4] 18.4% | [5] 1.65% | [6] 17.7%

CCCCNC(=S)/N=C/c1c(O)cc(C)oc1=O
inactive: [1] -16.6% | [2] -25.9% | [3] -24.1% | [4] 2.25% | [5] -14.6% | [6] 2.75%

CN(C)B(B(N(C)C)N(C)C)N(C)C
inactive: [1] 13.7% | [2] 17.4% | [3] 35.6% | [4] 22.4% | [5] 13.8% | [6] 34.8%

Nc1nc2c(ccc3ccccc32)[nH]1
inactive: [1] -19.8% | [2] 6.8% | [3] 8.4% | [4] 6.5% | [5] 10.3% | [6] 21.6%

O=C(Nc1ccc(Cl)c(Cl)c1)C(=O)Nn1c(=S)[nH]c2ccccc2c1=O
inactive: [1] -4.05% | [2] -16.4% | [3] 2.8% | [4] -1.5% | [5] -0.8% | [6] 0.65%

Cc1ccccc1OCC(O)CO (stereo not drawn)
inactive: [1] 4.2% | [2] -5.9% | [3] -8.7% | [4] 22.2% | [5] -23.4% | [6] -13.6%

O=C(O)CC(CC(=O)O)c1ccc2c(c1)OCO2
inactive: [1] -32.6% | [2] -20.9% | [3] -3.7% | [4] -1.2% | [5] -35.8% | [6] -13.1%

Cc1cc2c(cc1C)[n+](=O)c(C(=O)CC(=O)C(=O)Nc1ccccc1C)c(C)n2[O-]
inactive: [1] 37% | [2] 46.5% | [3] 3.8% | [4] 30.4% | [5] 47.3% | [6] 9.3%

CCOC(=O)c1nc[nH]c1C(=O)OCC
inactive: [1] 17.5% | [2] -7.25% | [3] -6.1% | [4] 11% | [5] -1.35% | [6] 12%

CC(C)(C)NN=C1C(C)(C)C(=NNC(C)(C)C)C1(C)C
inactive: [1] -24% | [2] -30.1% | [3] -13.8% | [4] 13.9% | [5] -23.1% | [6] -10.9%

C[Si](C)(C)C#C[I+]c1ccccc1
inactive: [1] -27.6% | [2] -24.4% | [3] 12.7% | [4] 5.65% | [5] 8.95% | [6] -8.85%

Cc1cc(C(N)=O)c(C(N)=O)c(=O)[nH]1
inactive: [1] -13.1% | [2] 2% | [3] 0% | [4] -7.5% | [5] -14.2% | [6] 15.8%

O=C(/C(=N/O)c1ccc(Cl)cc1)c1ccccc1
active: [1] 99.5% | [2] 99.5% | [3] 99.4% | [4] 99% | [5] 99.3% | [6] 99.6%

CN1CCCC1c1cccnc1.O=C(O)c1ccccc1O.O=C([O-])c1ccccc1[OH2+].O=C([O-])c1ccccc1[OH2+].O=C([O-])c1ccccc1[OH2+].[Mn+2] (stereo not drawn)
inactive: [1] 1.55% | [2] -14.2% | [3] -10.3% | [4] -29.6% | [5] -45.8% | [6] 7.3%

CCc1cccc(C(C)C)c1NC(=O)C(=O)C(Cc1nc2ccccc2[nH]c1=O)C(=O)OC (stereo not drawn)
inactive: [1] 37.8% | [2] 8.6% | [3] 3.85% | [4] -57.9% | [5] 2.4% | [6] 15.4%

Cc1ccc(C(=O)O)c(C(=O)O)c1
inactive: [1] -11.2% | [2] -18.9% | [3] -18.4% | [4] -4.25% | [5] -17.1% | [6] 1.75%

C/C(=N\NC(=O)c1cc(C)nc2ccc(Br)cc12)c1ccccc1O
active: [1] 71.1% | [3] 79.8% | [6] 72.5%
inactive: [2] 63% | [4] 48.3% | [5] 7.3%

c1ccc(B2OC(c3ccccc3)=C(c3ccccc3)O2)cc1
inactive: [1] 1.45% | [2] -0.25% | [3] 17.9% | [4] 11.8% | [5] -0.45% | [6] 13.3%

[O-][N+](O)=C1c2ccccc2-c2ccccc21
inactive: [1] 7.4% | [2] 2.95% | [3] 0.65% | [4] -21.4% | [5] 3.75% | [6] 11.1%

NNCCSC1CCCCC1
inactive: [1] 8.9% | [2] 22.1% | [3] 15.3% | [4] -63.1% | [5] -17% | [6] 2.8%

O=C(/C=C/c1ccsc1)c1ccsc1
inactive: [1] -38.9% | [2] -51.9% | [3] -22.9% | [4] 3.6% | [5] 9.5% | [6] -3.05%

CCOP(=O)(OCC)/C(C#N)=C/c1ccc(N(C)C)cc1
inactive: [1] 16.3% | [2] -9.2% | [3] 12.4% | [4] 9.8% | [5] -13.9% | [6] 5.8%

COc1cccc(/C=N\N=C\c2cccc(OC)c2O)c1O
inactive: [1] 2.65% | [2] 2.7% | [3] -11.4% | [4] -7.05% | [5] 26.6% | [6] 33.9%

CC(=O)OC(C(=O)N(c1ccccc1)c1ccccc1)c1ccccc1 (stereo not drawn)
inactive: [1] 3.5% | [2] 27.4% | [3] 10.9% | [4] 18.2% | [5] 7.35% | [6] 16.1%

NC(=O)CS(=O)CC(N)C(=O)O (stereo not drawn)
inactive: [1] -5.9% | [2] -34.4% | [3] -46% | [4] -57.1% | [5] -10.9% | [6] -29.6%

CC(=O)NNC(=O)c1ccccc1CO
inactive: [1] -18.8% | [2] -15% | [3] -4.55% | [4] 10.4% | [5] -2% | [6] 20.9%

O=C1OC(Nc2ccccc2)C(Cl)=C1Cl (stereo not drawn)
inactive: [1] 38.1% | [2] 13.8% | [3] 22.5% | [4] 20.3% | [5] 6.2% | [6] -0.15%

CCN=NNc1ccc(C#N)cc1
inactive: [1] 6.4% | [2] 2.15% | [3] -0.25% | [4] 6.1% | [5] 16.9% | [6] 0.55%

Nc1ccc(S(=O)(=O)NO)cc1
inactive: [1] -12.1% | [2] -3.95% | [3] -2.55% | [4] -27.1% | [5] -2.2% | [6] 11.3%

C=C(C)C1CC=C(/C=N/O)CC1 (stereo not drawn)
inactive: [1] -4.6% | [2] 4% | [3] 5.65% | [4] -13.7% | [5] 8.1% | [6] 2.8%

O=C(CCCCCCC(=O)ON1C(=O)CCC1=O)ON1C(=O)CCC1=O
inactive: [1] -16.9% | [2] -3.55% | [3] -16.8% | [4] 13.8% | [5] -24.4% | [6] -4.1%

CCC(C)N=Cc1ccccc1O.CCC(C)N=Cc1ccccc1O.[Cu] (stereo not drawn)
inactive: [1] 33.7% | [2] -10.3% | [3] 28.4% | [4] -44.7% | [5] 2.1% | [6] 11.2%

COc1nc(N=P(c2ccccc2)(c2ccccc2)c2ccccc2)cc(=O)[nH]1
inactive: [1] 4.3% | [2] 1.6% | [3] 26.9% | [4] 27.7% | [5] 21.9% | [6] 4.65%
